{"source": "PubChem BioAssay AID1694", "about": "(National Center for Advancing Translational Sciences (NCATS), 2009)", "note": "Inconclusive results are not listed. Unmarked numbers belong to inactive results. Active and inactive are the calls of the source. The call rests on the fitted dose curve; in most records, active means well fitted curve in the direction sought with a large enough effect; inconclusive means small, poorly fitted or top-dose-only effect, or another doubt; inactive means no such curve, though single readings can be large or run the other way.", "data": [{"test": "Confirmation Concentration-Response Assay for Inhibitors of Tau Fibril Formation, Total Fluorescence Counterscreen for Fluorescence Polarization", "details": "Alexa594-tau K18 total fluorescence counterscreen, interference, tau K18 with P301L mutation; series mostly up to 100 µM; fluorescence change, negative = quenching: at the top concentration", "description": "NIH Molecular Libraries Probe Production Network [MLPCN] NIH Chemical Genomics Center [NCGC] MLPCN Grant: X01 MH083262-01 Assay Provider: Carlo Ballatore, University of Pennsylvania NCGC Assay Overview: The microtubule-associated protein tau is an abundant protein in the axons of neurons that stabilizes microtubules. With its ability to modulate microtubule dynamics, tau contributes directly or indirectly, to key structural and regulatory cellular functions. Particularly important is the influence tau exerts on axonal transport, which allows signaling molecules, trophic factors and other essential cellular constituents to travel along the axons. Under pathological conditions, tau becomes sequestered into insoluble aggregates called neurofibrillary tangles. This phenomenon is believed to have pathological consequences by promoting axonal transport deficits that ultimately lead to synaptic dysfunction and neuronal loss. To identify inhibitors of tau aggregation, a heparin-induced tau fibril formation assay was used that employed a recombinantly expressed fragment of tau, K18 (Q242-E372), bearing a P301L mutation (Gustke et al. 1994; Hong et al. 1998). […] Total fluorescence (555 nm excitation and 632 nm emission) was measured to identify fluorescent or absorbent compounds at this wavelength. Such compounds may be artifacts that interfere with the Alexa 594 Tau fluorescence polarization assay. Gustke, N., B. Trinczek, et al. (1994). \"Domains of tau protein and interactions with microtubules.\" Biochemistry 33(32): 9511-22. Hong, M., V. Zhukareva, et al. (1998). \"Mutation-specific functional impairments in distinct tau isoforms of hereditary FTDP-17.\" Science 282(5395): 1914-7. Li, W. and V. M. Lee (2006). \"Characterization of two VQIXXK motifs for tau fibrillization in vitro.\" Biochemistry 45(51): 15692-701. von Bergen, M., S. Barghorn, et al. (2001). \"Mutations of tau protein in frontotemporal dementia promote aggregation of paired helical filaments by enhancing local beta-structure.\" J Biol Chem 276(51): 48165-74.\nFor screening, 2 uL/well human K18 P301L (15 uM unlabeled and 0.24 uM Alexa 594-labeled tau final concentrations) in reagent buffer (100 mM sodium acetate pH 7) was dispensed into black solid 1536-well plates (Grenier) using a solenoid-based dispenser. Following transfer of 23 nL compound or DMSO vehicle by a pin tool, 2 uL/well heparin (20 uM final concentration) in reagent buffer was added and the plate centrifuged 15 s at 1000 RPM. Plates were incubated 6 hr at 37 C and then 1 uL/well ThT (30 uM final concentration) was added. After a 1 hr ambient incubation, the plates were read by an Envision (Perkin Elmer) to monitor Alexa 594 FP (555 nm excitation and 632 nm emission). Keywords: NIH Roadmap, MLPCN, MLI, MLSMR, NCGC, qHTS, tau, tauopathies, Alzheimer's disease, fibril, neurodegeneration, aggregation", "values": [{"smiles": "O=C(NCc1cccnc1)C1CCN(S(=O)(=O)c2cccs2)CC1", "fluorescence change, negative = quenching": "-5.66%"}, {"smiles": "CCN(CC)C(=O)c1nn(-c2ccc(OC)cc2)c(=O)c2c(N)scc12", "fluorescence change, negative = quenching": "-20.1% [at 57.1 µM]"}, {"smiles": "COc1c(Cl)cccc1NC(=O)c1c(NC(=O)Cc2ccccc2)sc2c1CCCC2", "fluorescence change, negative = quenching": "-3.36% [at 57.1 µM]"}, {"smiles": "CCOC(=O)c1c(N)sc2c1CCOC2", "fluorescence change, negative = quenching": "17.4% [at 57.1 µM]"}, {"smiles": "Cc1[nH]c(=O)c(C#N)cc1-c1ccncc1", "fluorescence change, negative = quenching": "2.45%"}, {"smiles": "Nc1nc2cc(S(=O)(=O)NC3=NCCCCC3)ccc2s1", "fluorescence change, negative = quenching": "17.4%"}, {"smiles": "Cn1sc(NC(=O)c2ccccc2)nc1=O", "fluorescence change, negative = quenching": "4.66% [at 57.1 µM]"}, {"smiles": "CCOC(=O)c1nn(-c2ccccc2)c(=O)c2c(NC(=O)c3ccccc3)scc12", "fluorescence change, negative = quenching": "0.942% [at 57.1 µM]"}, {"smiles": "Cc1nc2ccccc2oc1=O", "fluorescence change, negative = quenching": "11.2%"}, {"smiles": "CCOC(=O)c1nn(-c2ccccc2F)c(=O)c2c(N)scc12", "fluorescence change, negative = quenching": "-6.67% [at 57.1 µM]"}, {"smiles": "O=C(Nc1nc2ccc(S(=O)(=O)N3CCCC3)cc2s1)c1ccc(F)cc1", "fluorescence change, negative = quenching": "-1.76%"}, {"smiles": "Cc1ccc(C(=O)Nc2nc(=O)n(C(=O)C3CC3)s2)cc1", "fluorescence change, negative = quenching": "12.3%"}, {"smiles": "NC[C@@H](O)c1ccc(O)c(O)c1", "fluorescence change, negative = quenching": "-7.44%"}, {"smiles": "CN(C)c1ccc(-c2cc[nH]c(=O)c2N)cc1", "fluorescence change, negative = quenching": "-17.8%"}, {"smiles": "COC(=O)C1CCc2sc(N)c(C(=O)OCc3ccccc3)c21", "note": "(stereo not given)", "fluorescence change, negative = quenching": "-3.27% [at 57.1 µM]"}, {"smiles": "O=C(O)CC1S/C(=N/N=C/c2ccc(-c3ccccc3[N+](=O)[O-])o2)NC1=O", "note": "(stereo not given)", "fluorescence change, negative = quenching": "4.83%"}, {"smiles": "COC(=O)c1nn(-c2ccc(OC)cc2)c(=O)c2c(N)sc(C)c12", "fluorescence change, negative = quenching": "-0.76%"}, {"smiles": "Cc1ccc(S(=O)(=O)N(C)c2nc3ccccc3[nH]c2=S)cc1", "fluorescence change, negative = quenching": "7.27%"}, {"smiles": "Nc1nn(-c2ccccc2)c(=O)c2c(N)scc12", "fluorescence change, negative = quenching": "-1.43% [at 57.1 µM]"}, {"smiles": "CCOC(=O)c1ccc(-n2nc(C(=O)OCC)c3csc(N)c3c2=O)cc1", "fluorescence change, negative = quenching": "-11.1% [at 57.1 µM]"}, {"smiles": "COC(=O)c1c(NC(=O)CCCOc2ccc(C(C)(C)C)cc2)sc2c1C(C(=O)OC)CC2", "note": "(stereo not given)", "fluorescence change, negative = quenching": "4.07%"}, {"smiles": "CCOC(=O)c1nn(-c2ccccc2)c(=O)c(C#N)c1C", "fluorescence change, negative = quenching": "4.66% [at 57.1 µM]"}, {"smiles": "COc1ccc(CNC(=O)Cn2nc(C)n3cccc3c2=O)cc1", "fluorescence change, negative = quenching": "-6.66%"}, {"smiles": "Cc1ccc(C2=NNC(=Nc3ccc(F)cc3)SC2)cc1", "fluorescence change, negative = quenching": "-13.1%"}, {"smiles": "CN(c1ccccc1)S(=O)(=O)c1nnc(NC(=O)COc2ccccc2)s1", "fluorescence change, negative = quenching": "-11.1%"}, {"smiles": "O=S(=O)(c1ccc(NC(=S)N/N=C/c2ccc(N3CCOCC3)cc2)cc1)N1CCOCC1", "fluorescence change, negative = quenching": "2.35%"}, {"smiles": "O=C(Cc1ccccc1)Nc1sc2c(c1C(=O)Nc1ccc(Cl)cc1)CCOC2", "fluorescence change, negative = quenching": "-16.6% [at 57.1 µM]"}, {"smiles": "Cc1ccc(NCc2cc3cc4c(cc3n(CC(=O)Nc3ccc(C)cc3)c2=O)OCCO4)cc1", "fluorescence change, negative = quenching": "-9.33%"}, {"smiles": "CCOC(=O)c1nn(-c2ccccc2)c(=O)c2c(NC(C)=O)scc12", "fluorescence change, negative = quenching": "12.6% [at 57.1 µM]"}, {"smiles": "Cc1ccc(C(=O)Nc2nc(=O)n(C(=O)CC(C)C)s2)cc1", "fluorescence change, negative = quenching": "2.86%"}, {"smiles": "CCOC(=O)c1nn(-c2ccc(C)c(C)c2)c(=O)c2c(N)scc12", "fluorescence change, negative = quenching": "-15.5% [at 57.1 µM]"}, {"smiles": "CN(C)c1ccc(N2C(=O)CSC2=S)cc1", "fluorescence change, negative = quenching": "-26.9%"}, {"smiles": "COc1ccc2[nH]c(=O)c(CNc3cccc(C)c3)cc2c1", "fluorescence change, negative = quenching": "-6.53%"}, {"smiles": "NCCc1ccc(O)c(O)c1", "fluorescence change, negative = quenching": "-17.2%"}, {"smiles": "CN(C(=S)Nc1cccnc1)c1ccc(O)cc1", "fluorescence change, negative = quenching": "5.46%"}, {"smiles": "O=C(Cc1ccccc1)Nc1sc2c(c1C(=O)Nc1ccc(Cl)cc1)CCCC2", "Potency": "inactive"}, {"smiles": "COC(=O)c1c(N)sc2c1C(C(=O)OC)CC2", "note": "(stereo not given)", "fluorescence change, negative = quenching": "-4.91% [at 57.1 µM]"}, {"smiles": "CN(c1ccccc1)S(=O)(=O)c1nnc(NC(=O)C2CCCCC2)s1", "fluorescence change, negative = quenching": "-17.2%"}, {"smiles": "CCOC(=O)c1nn(-c2cccc(C(F)(F)F)c2)c(=O)c2c(N)scc12", "Potency": "1580 nM [quencher] (active)"}, {"smiles": "Cc1sc(N)c2c(=O)n(-c3ccccc3)ncc12", "fluorescence change, negative = quenching": "-11.4% [at 57.1 µM]"}]}]}
